± gives the standard deviation.

This assay deals with OVCAR-3-derived ovarian cancer stem-like cells (spheroids). As to the kind of experiment: cell growth relative to untreated control; higher = more growth (less inhibition). The note with it: 2.29 µM; 96 h. A digest of the protocol: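 After trypsin dissociation, OVCAR-3 spheroid-derived stem-like cells were placed in ultra-low attachment 96-well plates at 50,000 cells/mL in stem cell medium and preincubated for 24 h. Treatment at 2.29 uM followed for 96 h at 37°C, 5% CO2, with 4 replicate wells per compound. A 4 h TOX8 resazurin fluorescence read (ex 560/em 590 nm) gave viability, from which percent growth relative to untreated wells was derived after blank subtraction and Grubbs outlier removal.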
`COC1=C(C)C(=O)C2=C(C1=O)C(CO)N1C(C#N)C3CC4C(C1C2N1CCOC41)N3C` (configuration not stated) showed a cell growth of 14.9 ± 4.6%.
To `COC1CC(OC2CCC3(C=O)C4CCC5(C)C(C6=CC(=O)OC6)CCC5(O)C4CCC3(O)C2)OC(C)C1OC1OC(CO)C(O)C(O)C1O` (configuration not stated) belongs 8.05 ± 3.3%.
As for `CC12CCC(O)CC1CCC1C2CCC2(C)C(C3=CC(=O)OC3)CCC12O` (configuration not stated), the cell growth stood at 26.5 ± 3.1%.
As for `C/C1=C\[C@H](C)C[C@H](C)OC(=O)CC(c2ccc(O)cc2)NC(=O)[C@@H](Cc2c(Br)[nH]c3ccccc23)N(C)C(=O)[C@H](C)NC(=O)[C@@H](C)C1` (some centres not stated), the figure is 25 ± 5.7%; as for `CC1=CC23C(COC(=O)C24CO4)C(C(=O)O)=CC3C1C.NCc1ccccc1` (configuration not stated), 74.5 ± 29%; as for `CCC[CH2][Sn]1([CH2]CCC)[S]CC[N]1S(=O)(=O)c1ccc(C)cc1`, 36.9 ± 13%.
As for `C[n+]1cc2cc(O)c(O)cc2c2ccc3cc(O)c(O)cc3c21.c1ccncc1`, the figure is 91.8 ± 23%; as for `CC[C@](C)(O)C(=O)O[C@H]1C(=O)O[C@@H]2C[C@H]3C(C)=CC(=O)[C@@H](O)[C@]3(C)[C@H]3C4(O)OC[C@]32[C@@H]1[C@@H](C)[C@H]4O`, 35.2 ± 15%.
As for `COc1cccc2c1C(=O)c1c(O)c3c(c(O)c1C2=O)C[C@@](O)(C(C)=O)C[C@@H]3O[C@H]1C[C@H](N(Cc2ccccc2)Cc2ccccc2)[C@H](O)[C@H](C)O1`, the figure is 62.8 ± 11%.
The molecule `C[C@@H]1CCOC(=O)/C=C/C=C\C(=O)O[C@@H]2C[C@H]3O[C@@H]4[C@@H]5O[C@]5(C)[C@H](O)C[C@]4(COC(=O)[C@H]1O)[C@]2(C)[C@@]31CO1` yielded a cell growth of 13.4 ± 5.4%.
As for `C=C1C(C)C2C(Cc3ccccc3)NC(=O)C23C(OC(C)=O)/C=C/C(C)(O)CC(C)C/C=C/C3C1O` (configuration not stated), the figure is 90.3 ± 20%; as for `C1CCNCC1.S=C(S)N1CCCCC1`, 36.2 ± 3.5%.
To `CC1=C2C(=CC(C)(C)[C@@H]2O)C(=O)[C@](C)(O)C12CC2` belongs 20.3 ± 2.4%; to `COC1CC(O[C@H]2CC[C@]3(C=O)[C@H]4CC[C@]5(C)[C@@H](C6=CC(=O)OC6)CC[C@]5(O)[C@@H]4CC[C@]3(O)C2)OC(C)C1O` (some centres not stated), 52.2 ± 16%.
As to `CC(C)OP(=O)(OC(C)C)C(N(C)C)P(=O)(OC(C)C)OC(C)C.[Cl][Sn]([Cl])([Cl])[c]1ccccc1`, the cell growth came to 62.2 ± 17%.
As for `COC1CC(OC2CCC3(C=O)C4CCC5(C)C(C6=CC(=O)OC6)CCC5(O)C4CCC3(O)C2)OC(C)C1OC1OC(COC2OC(CO)C(O)C(O)C2O)C(O)C(O)C1O` (configuration not stated), the figure is 63.1 ± 13%; as for `CCCCCn1cc2c3c(cccc31)C1C=C(C)CN(C)[C@@H]1C2.Cc1ccc(C(=O)OC(C(=O)O)C(OC(=O)c2ccc(C)cc2)C(=O)O)cc1` (configuration not stated), 78.9 ± 11%; as for `COC(=O)C1C(O)C(C)C(O)C(C)/C=C\C=C(C)C(=O)Nc2c(C)c(OC(C)=O)c3c(c2O)C(=O)C(C)=C2OCOC(=C23)C(C)=CC(C)(O)C(O)C(C)C1O` (configuration not stated), 84.9 ± 18%.
Regarding `[O-][Cl+3]([O-])([O-])[O-].c1ccc(-c2csc3c4ccccc4c4ccccc4[n+]23)cc1`, the cell growth came to 45.5 ± 12%.
Molecule `COc1ccc(C[C@@H]2NC[C@@H](O)[C@@H]2OC(C)=O)cc1` registered a cell growth of 94.2 ± 33%.
To `CC[C@H](C)[C@@H]1NC(=O)[C@@H](NC(=O)c2c3nc4c(C(=O)N[C@@H]5C(=O)N[C@@H](C(C)C)C(=O)N6CCC[C@H]6C(=O)N(C)CC(=O)N(C)[C@@H](C(C)C)C(=O)O[C@@H]5C)ccc(C)c4oc-3c(C)c(=O)c2N)[C@@H](C)OC(=O)[C@H](C(C)C)N(C)C(=O)CN(C)C(=O)[C@@H]2CCCN2C1=O` belongs 10.9 ± 3.5%; to `CC1OC(O[C@@H]2C=C3CC[C@@H]4[C@H](CC[C@]5(C)[C@@H](c6ccc(=O)oc6)CC[C@]45O)[C@@]3(C)CC2)C(O)C(O)C1O` (some centres not stated), 24.5 ± 6.9%.
To `N[C@@H](CN(O)N=O)C(=O)O` belongs 105 ± 19%; to `COC(=O)[C@@]12OC[C@]34[C@H]([C@@H](O)[C@@H]1O)[C@@]1(C)CC(=O)C(O)=C(C)[C@@H]1C[C@H]3OC(=O)[C@H](OC(=O)/C=C(\C)C(C)C)[C@@H]24`, 6.1 ± 4.4%; to `COc1cc2c(cc1O)N=CC1CCC(O)N1C2=O` (configuration not stated), 93.8 ± 20%.
To `Oc1cccc2cccnc12` belongs 80.4 ± 14%; to `CO[C@H]1[C@@H](O)[C@@H](C)O[C@H](O[C@H]2[C@H](Oc3cccc4c(O)c5c(=O)oc6ccc(C)c7c(=O)oc(c34)c5c67)O[C@H](C)[C@H](O)[C@@H]2O)[C@@H]1O`, 67.4 ± 17%; to `C[n+]1ccc(-c2cc[n+](C)cc2)cc1`, 101 ± 11%.
In turn, `O=C([O][Hg][CH2]C1COC([CH2][Hg][O]C(=O)c2ccccc2)CO1)c1ccccc1` (configuration not stated) registered a cell growth of 69.9 ± 76%.
To `C[Si](C)(CN)CN.[Cl][Pt][Cl]` belongs 137 ± 53%; to `CC(C)(O)C=CC(=O)C(C)(O)C1C(O)CC2(C)C3CC=C4C(C=C(O)C(=O)C4(C)C)C3(C)C(=O)CC12C` (configuration not stated), 28.1 ± 6.1%.
As for `Cc1cc2c(C(C)C)c(O)c(O)c(C=O)c2c(O)c1-c1c(C)cc2c(C(C)C)c(O)c(O)c(C=O)c2c1O`, the figure is 86 ± 61%.

These data come from the supplement of paper PMC3484114.
